# MITF inh: inhibitors of human MITF; O75030; AlphaScreen MITF homodimerization, bead proximity signal; inhibition, % at 2.6 µM; 0.91% of 650,000 active; in the data active = inhibition above about 50%;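 also: 0% = vehicle wells with protein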
# TEAD-YAP inh: TEAD-YAP interaction inhibition. 1.4% of 640,000 active. inhibition, % at 9.12 µM. HEK-TIYL cells, TEAD-Gal4/YAP UAS-luciferase luminescence; in the data active = inhibition above about 32%;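 also: 0% = median of test compound wells and 100% = reference inhibitor wells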
# FBW7 activator: human FBW7 E3 ligase activation, primary screen; Q969H0; normalized activity (activation), % at 26.1 µM; 0.13% of 650,000 active; AlphaScreen FBW7–phospho-cyclin E peptide binding, activator screen; in the data active = normalized activity above about 1.9%;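 also: purified mutant Fbw7 with reduced substrate affinity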
# Target sequence (Q969H0 whole entry, looked up): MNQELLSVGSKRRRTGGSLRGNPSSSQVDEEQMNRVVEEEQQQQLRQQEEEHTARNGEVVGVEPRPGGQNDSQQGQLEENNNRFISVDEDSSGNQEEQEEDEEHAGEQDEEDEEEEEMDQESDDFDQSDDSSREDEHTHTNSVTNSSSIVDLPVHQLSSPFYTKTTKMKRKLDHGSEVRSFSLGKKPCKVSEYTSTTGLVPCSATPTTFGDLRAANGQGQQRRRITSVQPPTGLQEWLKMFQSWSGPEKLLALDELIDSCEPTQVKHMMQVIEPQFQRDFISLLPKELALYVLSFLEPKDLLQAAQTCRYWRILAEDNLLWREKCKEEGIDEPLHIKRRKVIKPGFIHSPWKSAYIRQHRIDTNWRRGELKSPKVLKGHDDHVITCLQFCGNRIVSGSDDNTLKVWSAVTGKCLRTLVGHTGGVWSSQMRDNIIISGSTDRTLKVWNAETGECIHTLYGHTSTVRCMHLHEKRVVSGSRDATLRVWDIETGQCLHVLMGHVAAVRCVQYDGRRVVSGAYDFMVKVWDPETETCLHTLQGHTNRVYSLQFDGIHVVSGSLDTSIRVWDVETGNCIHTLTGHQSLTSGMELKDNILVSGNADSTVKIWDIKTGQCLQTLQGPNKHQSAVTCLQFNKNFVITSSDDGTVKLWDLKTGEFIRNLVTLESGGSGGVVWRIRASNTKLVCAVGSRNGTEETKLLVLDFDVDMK
# GPR151 ag: activates the human receptor GPR151; AID 1508602; PathHunter beta-arrestin GPR151 cells, luminescence; activation, % at 11.2 µM; 1% of 650,000 active; Q8TDV0; in the data active = activation above about 4.9%;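 also: 0% = median of compound wells and 100% = cells with positive control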
# GPR151 confirm: human GPR151 activation, confirmation screen; shares compounds with GPR151 ag; GPR151 PathHunter beta-arrestin cells, luminescence, 90 min; % of EA-reagent control over plate median; activation, % at 11.2 µM; 6,700 tested, under 10 active;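 active = mean percent activation across replicates above the confirmation screen cutoff of 4.91%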
# GPR119 ag: GPR119 activation, counter-screen for GPR151 activators; shares compounds with GPR151 ag; GPR119 PathHunter beta-arrestin cells, luminescence, 90 min; 0 = compound-well median, 100 = enzyme-acceptor control; activation, % at 11.2 µM; 0.3% of 6,700 active; AID 1508611;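 active = mean percent activation in the counterscreen above 29.09%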;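 also: counterscreen on off-target GPR119 to flag nonselective hits from the GPR151 activator screen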
# An asterisk follows results filed as active; . = no result shown; ! = a repeat was not active. Compounds with a hit are over-represented: about 3.4% of the library has one in this group of screens.
SMILES,MITF inh,TEAD-YAP inh,FBW7 activator,GPR151 ag,GPR151 confirm,GPR119 ag
O=C(O)CN=C(NS(=O)(=O)c1ccccc1)c1ccccc1,-2,14,0,4.9*!,0,13
COc1ccc(NC(=O)COC(=O)CCn2cc(C=O)c(-c3ccc(F)cc3)n2)cc1,-9,-4,0,0,.,.
CC(C)OCCCNC(=O)CCn1c(=S)[nH]c2cc3c(cc2c1=O)OCO3,0,-1,0,0,.,.
Cn1nc(-c2ccccc2F)c2cc(C(=O)N3CCCCC3)sc21,12,6,0,0,.,.
Cc1ccc(NC(=O)Nc2nnc(N3CCCCC3)s2)c(Cl)c1,-3,5,0,5.3*,0,-9
CN1CCN(C(c2ccccn2)c2cc(Cl)c3cccnc3c2O)CC1 (stereo unspecified),28,7,0,1,.,.
CCOC(=O)CN1C(=O)C(=O)c2ccccc21,15,2,0,0,.,.
CCOc1ccc(NC(=O)COc2cccc3ccc(N4CCCC4)nc23)cc1,-5,-9,0,-1,.,.
CC1=C(C(=O)CN2CCN(c3ccccc3)CC2)N2C=CC=CC2N1 (stereo unspecified),5,7,0,9.2*,1,7
CC1CCN(C(=O)c2ccc(NC(=O)C(=O)Nc3ccc(F)c(Cl)c3)cc2)CC1,4,6,0,0,.,.
CC(C)n1cnc2c(NCCc3ccc(O)cc3)nc(-c3cccc(N)c3)nc21,8,12,0,0,.,.
Cc1ccc(C(=O)NCc2ccc(Cl)cc2)o1,5,-7,0,7.7*,1,-9
Cc1ccccc1OCc1n[nH]c(=S)n1C,-6,5,0,7.2*,0,-1
COc1ccccc1NC(=O)c1ccc(SCC(=O)NC2CCCCCC2)c([N+](=O)[O-])c1,15,13,0,8.3*,0,6
CCn1c(SCC(=O)Nc2ccc(C(=O)OC)cc2)nc2cccnc21,12,4,0,5.5*,0,-6
Cn1ccnc1N1CCN(C(=O)c2cccc(F)c2)CC1,9,5,0,5.1*,-1,-12
COC(=O)CCC(C)C1CCC2C3CC[C@@H]4C[C@H](O)CC[C@]4(C)C3C[C@H](O)[C@]12C (stereo partly specified),16,4,0,6.4*,0,8
CC(C)C(=O)NCCc1nc2ccccc2n1Cc1ccccc1,8,-4,0,0,.,.
CCCC(=O)Nc1ccc(C(=O)NCc2ccc(OC)cc2)cc1,6,2,0,1,.,.
CCOc1cc(CC(=O)N[C@@H](CC(C)C)c2ccccc2N2CCCCC2)ccc1C(=O)O,-4,5,0,7.1*!,0,12
NC(=O)C(=O)NCc1ccc(Cl)cc1,2,-1,1,5.9*,0,-2
CCCC(=O)Nc1nnc(S(=O)(=O)N(CC)c2ccc(Cl)cc2)s1,6,11,0,0,.,.
CC(C)OCCCNc1nc2c(c(=O)[nH]c(=O)n2C)n1CCOc1ccccc1,-17,-2,0,0,.,.
COc1ccc(CNCc2ccccc2Cl)cc1OC,28,-8,0,-1,.,.
COc1ccccc1C(=O)N1CCC2(CC1)Nc1ccccc1-n1cccc12,1,-8,0,-1,.,.
SMILES,MITF inh,TEAD-YAP inh,FBW7 activator,GPR151 ag,GPR151 confirm,GPR119 ag
CCOc1ccc(C2C(C(=O)OC)=CN(c3ccc(F)cc3)C=C2C(=O)OC)cc1,14,-3,0,-1,.,.
Cc1nonc1N=NN(Cc1ccc([N+](=O)[O-])cc1)c1nonc1C,9,8,0,7.4*,0,-5
C/C(=N\NC(=O)c1cccc([N+](=O)[O-])c1)c1cccs1,-3,2,0,0,.,.
O=C1COc2cc(S(=O)(=O)CCC(=O)N3CCCCCC3)ccc2N1,8,4,0,5.1*,1,-3
CCN1CCCC1CNC(=O)c1c(O)c2c([nH]c1=O)CCCC2 (stereo unspecified),6,5,0,6.8*,0,2
COc1cc(OC)cc(C(=O)Nc2nc3ncccc3cc2-c2ccccc2)c1,-5,-13,0,-2,.,.
C/C(=N\Nc1cc(-n2cc(C)cn2)ncn1)c1cccc([N+](=O)[O-])c1,14,10,0,19*,0,4
COC(=O)C1=C(C)Nc2ncnn2C1c1cc(Br)c(O)c(OC)c1 (stereo unspecified),-8,-20,0,-1,.,.
C=CCNC(=O)CCN1C(=O)c2ccccc2C1=O,-6,-4,0,5.6*,2,1
CC(NC(=O)c1ccco1)c1nnc2n1CCN(Cc1ccc3c(c1)OCCO3)CC2 (stereo unspecified),4,2,0,1,.,.
CN1CCN(CC#CC=C(c2ccccc2)c2ccccc2)CC1,5,-13,0,0,.,.
CCOC(=O)COc1ccc2ccccc2c1/C=N/n1c(C)nc2ccccc2c1=O,7,-4,0,5.0*,-1,-12
O=C1CCC(c2sc(Cl)c(Cl)c2Cl)=NN1c1ccccc1,4,-4,0,12*,0,-5
N#Cc1ccccc1NC(=O)CSc1ccc([N+](=O)[O-])cn1,23,11,0,-1,.,.
Cc1ccc(NC(=O)COc2ccccc2C(=O)NC(C)c2ccccc2)cc1[N+](=O)[O-] (stereo unspecified),17,10,0,7.1*,0,-13
COC(=O)CN1C(=O)S/C(=C/c2cc(Cl)cc(OC)c2O)C1=O,7,-4,0,5.2*,-1,-7
CC(=O)NC(=S)Nc1ccc(S(N)(=O)=O)cc1,0,-7,0,5.5*,0,2
Cc1cccc(-c2nc3ccccc3c(=O)n2CC(=O)Nc2ccc(C)c(F)c2)c1,18,-13,0,2,.,.
CCCCc1ccc(C2=N/C(=C\c3ccccc3)C(=O)O2)cc1,1,-2,0,6.4*,0,-10
CC(C(=O)NC1CCCC1)N(Cc1ccccc1)C(=O)c1ccc(Cl)nc1 (stereo unspecified),3,4,0,0,.,.
C=CCS/C(=C(/C#N)C(N)=O)c1cc2c([nH]1)CCCC2,6,-2,0,8.6*,0,5
COc1cccc(CN2CCN(Cc3cn(C)nc3C)CC2CCO)c1 (stereo unspecified),9,7,0,5.8*,-1,-14
COc1ccc(-c2noc(CN(C(=O)c3ccccc3F)C(C)C)n2)cc1,16,-5,0,5.4*,0,10
CCOC(=O)c1nn(CCO)c2c1CN(Cc1cccc(OCc3ccccc3)c1)CC2,7,3,0,-1,.,.
COc1ccc(S(=O)(=O)Nc2ccccc2SC)cc1Br,16,-3,1,5.7*,-1,4
COc1ccccc1CN1CCN(C(c2ccc(F)cc2)c2nnnn2C(C)(C)C)CC1 (stereo unspecified),11,-2,0,-1,.,.
NC(=O)C1CCN(C(=O)CSCc2c(Cl)cccc2Cl)CC1,-11,2,0,6.1*,0,-3

# Bioassay records: PubChem BioAssay, The Scripps Research Institute Molecular Screening Center
